From PubChem BioAssay
USP7 block: blocks human USP7 ubiquitin-rhodamine cleavage; inhibition, % at 20 µM; 0.3% of 47,000 active; purified USP7, Ub-rhodamine cleavage fluorescence; Q93009
USP8 inh: human USP8 deubiquitinase inhibition. P40818. purified USP8, Ub-rhodamine cleavage fluorescence, 30 min. inhibition, % at 20 µM. 4.2% of 47,000 active
USP30 inh: blocks human USP30 ubiquitin-rhodamine cleavage | Q70CQ3 | purified USP30, Ub-rhodamine cleavage fluorescence | inhibition, % at 25 µM | 5.3% of 47,000 active
USP17 inh: inhibitors of human USP17 deubiquitinase. A8MUK1. purified USP17, Ub-rhodamine cleavage fluorescence, 3 h. inhibition, % at 50 µM. 6.5% of 47,000 active
Target sequence (A8MUK1 whole entry, looked up): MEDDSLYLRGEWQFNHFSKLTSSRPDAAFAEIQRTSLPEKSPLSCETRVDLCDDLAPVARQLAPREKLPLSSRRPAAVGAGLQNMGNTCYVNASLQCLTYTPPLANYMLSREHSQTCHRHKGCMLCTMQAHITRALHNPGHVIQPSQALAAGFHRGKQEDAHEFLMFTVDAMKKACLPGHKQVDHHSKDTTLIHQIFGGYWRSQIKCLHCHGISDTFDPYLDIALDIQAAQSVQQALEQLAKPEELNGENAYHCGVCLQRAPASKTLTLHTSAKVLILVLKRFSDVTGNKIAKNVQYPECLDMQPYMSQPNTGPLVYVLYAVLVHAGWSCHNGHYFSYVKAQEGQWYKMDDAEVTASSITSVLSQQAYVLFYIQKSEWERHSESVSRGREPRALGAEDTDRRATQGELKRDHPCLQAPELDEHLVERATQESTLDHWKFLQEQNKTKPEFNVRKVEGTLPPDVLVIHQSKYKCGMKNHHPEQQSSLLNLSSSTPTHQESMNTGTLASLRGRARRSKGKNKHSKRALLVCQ
UCHL1 inh: human UCHL1 deubiquitinase inhibition; P09936; purified UCHL1, Ub-rhodamine cleavage fluorescence; inhibition, % at 20 µM; 0.2% of 47,000 active
USP10 block: blocks human USP10 ubiquitin-rhodamine cleavage; purified USP10, Ub-rhodamine fluorescence, 60 min; Q14694; inhibition, % at 20 µM; 1.1% of 47,000 active
* = called active by the depositor; / = not tested or not shown. A selection: hits, their analogues and other compounds. The true share with any hit is near 12%. Cut-off read from the data, not from the text of the source: active = inhibition above about 30%; inactive = the rest.

SMILES	USP7 block	USP8 inh	USP30 inh	USP17 inh	UCHL1 inh	USP10 block
CCc1ccccc1N1CC(c2nnc(NC(=O)Cc3ccc(C)cc3)s2)CC1=O (centres undefined)	2.2	-27.1	14.0	36.7*	3.1	6.9
CCCCCCCCCCCCCCCC(=O)NC(CCC(=O)O)C(=O)NC(CCCN)C(=O)NC1Cc2ccc(cc2)OC(=O)C(C(C)CC)NC(=O)C(Cc2ccc(O)cc2)NC(=O)C(CCC(N)=O)NC(=O)C2CCCN2C(=O)C(C(C)C)NC(=O)C(CCC(=O)O)NC(=O)C(C(C)O)NC1=O (centres undefined)	2.6	-17.4	-4.6	15.1	-4.3	-9.9
c1ccc2oc(CN3CC[C@H](c4nnc(-c5ccncc5)o4)C3)cc2c1	-10.3	34.1*	-65.4	-37.0	-2.2	-5.9
O=c1c(O)c(-c2ccc(O)c(O)c2)oc2cc(O)cc(O)c12	-7.9	17.9	81.0*	97.3*	34.2*	16.6
CC(C)N1CCc2c(sc(NC(=O)CSc3ccccc3)c2C(N)=O)C1	0.0	-24.6	0.4	-7.3	-0.1	-9.5
COc1ccccc1CC(=O)Nc1cnc(-c2ccc(F)cc2)nc1	2.4	30.3*	7.0	12.4	6.8	0.5
O=C(Cc1ccc(-n2c(=O)c3ccccc3n(CC(=O)Nc3ccc(F)cc3F)c2=O)cc1)NCc1ccco1	-2.3	15.1	-64.0	-22.7	-4.0	-7.9
COc1ccc(-c2cnc([C@@H]3COCCN3C3CCC3)[nH]2)cc1	-6.6	15.3	-29.3	-53.3	2.5	-1.5
Cc1ccc2c(c1)NC(CCC(=O)NCCc1ccc(Cl)cc1)=NS2(=O)=O	11.3	18.6	59.1*	59.0*	3.6	6.9
Nc1c(-c2ccccc2)nc2ccccn12	0.1	19.4	19.6	1.4	-0.9	1.2
Cc1ccccc1S(=O)(=O)N1C[C@H]2C[C@H](C(=O)N(C)C)[C@@H](C1)O2	4.9	-8.1	17.7	2.6	2.4	0.0
O=C(NC(NC1CCS(=O)(=O)C1)C(=O)c1ccc(Cl)cc1)c1ccco1 (centres undefined)	-11.4	7.9	0.0	-1.3	-0.3	-0.4
COC(=O)c1cc2occc2n1CC(=O)Nc1cccc(Cl)c1C	-7.0	-17.2	-88.5	-21.5	2.9	-9.1
O=[N+]([O-])c1ccc(-c2nc3ccccn3c2Br)cc1	10.2	5.7	44.1*	38.6*	3.5	5.9
CC(=O)N1CCc2c(sc3c2c(=O)n(CCc2ccccc2)c(=O)n3Cc2ccccc2F)C1	-40.7	-37.0	-100.0	-11.6	2.3	-8.0
Clc1ccc(Cl)c(-c2nc(-c3cccs3)no2)c1	2.0	7.7	-19.5	3.3	-0.4	1.5
Cc1cccc(NC(=O)CN2C(=O)COc3cc(S(=O)(=O)N4CCCC4)ccc32)c1C	-2.4	27.3	60.0*	18.9	-1.6	6.6
COc1ccc(CNc2nccn(Cc3ccc(F)cc3)c2=O)cc1	-8.8	0.0	-8.3	9.9	-3.7	-1.3
O=C(c1ccn[nH]1)N1CC[C@@H]2CN(Cc3cccnc3)S(=O)(=O)[C@@H]2CC1	-0.2	-14.7	0.8	0.0	-2.1	0.2
CCN(c1ccccc1)S(=O)(=O)c1nnc(NC(=O)C23CC4CC(CC(C4)C2)C3)s1	15.6	1.9	12.8	7.8	6.5	20.7
COc1ccc(S(=O)(=O)NC(C(=O)O)c2cccs2)cc1 (centres undefined)	5.2	10.9	14.4	9.9	0.5	-0.2
COc1ccc(C2CC(=O)Nc3n[nH]c(-c4ccccc4)c32)cc1OC (centres undefined)	8.9	11.1	69.9*	15.4	3.4	1.3
CC(=O)Nc1cccc(NC(=O)Cn2ccc3cc(Br)ccc32)c1	13.3	1.7	53.5*	60.9*	-0.9	10.5
O=S(=O)(C1CC1)N1CCOC2(CCCN(c3ncc(F)cn3)C2)C1 (centres undefined)	0.5	15.8	35.3*	16.2	1.9	1.0
Cn1cc(-c2nc(-c3ccccn3)no2)c(=O)c2ccccc21	4.6	-9.4	6.1	-0.6	-5.2	2.8
SMILES	USP7 block	USP8 inh	USP30 inh	USP17 inh	UCHL1 inh	USP10 block
COc1ccc(CCNC(=O)Cn2c(-c3cscn3)nc3ccccc32)cc1	0.9	9.6	7.6	1.7	1.9	2.8
COc1ccc(-c2c(C)c(C(=O)c3ccco3)n3ccc4cc(OC)c(OC)cc4c23)cc1OC	-16.2	67.8*	-102.5	21.2	-7.2	-9.4
Cc1ccc(C(=O)N2CCn3c(nnc3C3CC3)C2)c(=O)[nH]1	0.1	0.3	0.9	1.0	-3.7	-1.0
Cc1ccccc1-c1noc(-c2cn(Cc3ccc(NC(=O)Cc4ccccc4)cc3)cn2)n1	-2.4	37.5*	68.8*	60.2*	0.2	14.6
CSC1SCC2C(=O)N(C)C(C(C)C(C)C)C(=O)OCC(NC(=O)c3cnc4ccccc4n3)C(=O)NC(C)C(=O)N(C)C1C(=O)N(C)C(C(C)C(C)C)C(=O)OCC(NC(=O)c1cnc3ccccc3n1)C(=O)NC(C)C(=O)N2C (centres undefined)	18.5	13.6	14.3	18.3	7.4	37.8*
CCOc1ccc(NC(=O)c2cccc(-n3cnnc3)n2)cc1	4.6	17.0	20.4	16.8	3.1	2.4
O=C(O)c1cccc2[nH]c(-c3ccc(O)cc3)nc12	4.0	41.3*	22.2	18.4	2.2	3.2
O=C1C=C[C@]23Oc4ccc(O)c5c4[C@](Oc4cccc1c42)(O3)C1OC1[C@@H]5O (some centres undefined)	-2.7	4.8	-51.3	44.8*	4.0	-0.5
CC1(C)CC[C@]2(C(=O)O)CC[C@]3(C)C(=CCC4[C@@]5(C)CC[C@H](O)[C@@](C)(CO)C5CC[C@]43C)[C@@H]2C1 (some centres undefined)	11.3	10.3	83.9*	94.9*	0.7	12.0
COc1ccc(CC(=O)Nc2cnc3ccc(C(=O)NCc4ccncc4)cn3c2=O)cc1	1.0	-11.5	-13.8	30.5*	0.0	-6.2
O=C(NCc1ccc2c(c1)OCO2)c1cc([N+](=O)[O-])ccc1N1CCCCC1	-15.0	-68.5	32.9*	5.7	5.4	5.6
COc1ccccc1CNC(=O)CCCCn1c(=O)c2ccccc2n(CC(=O)NCCC2=CCCCC2)c1=O	-0.1	-2.1	3.7	42.6*	-1.7	15.3
COc1ccc(OC)c(NC(=O)Cn2c(=O)n(CC3CCC(C(=O)NCCc4ccccc4)CC3)c(=O)c3ccccc32)c1 (centres undefined)	8.6	22.3	36.5*	39.4*	-0.1	29.4
COc1cc(C2CC(=O)Nc3nc(-c4ccccc4)[nH]c(=O)c32)cc(OC)c1O (centres undefined)	23.7	8.6	66.3*	82.3*	7.9	19.4
N#Cc1c(-c2ccc(Cl)cc2)cc(-c2cccc(Br)c2)[nH]c1=O	-123.4	51.7*	22.6	13.2	8.4	7.6
Cc1c(Cn2cc(N)cn2)cnn1C	6.7	-2.8	8.4	-4.3	3.5	0.5
Cc1ccccc1OCCN1C(=O)C2CN(C(N)=O)CCN2C1=O (centres undefined)	2.2	41.9*	31.0*	12.0	4.0	5.6
Cc1noc(-c2ccc(-n3ncc(C(=O)NCc4ccccc4C)c3C)nc2)n1	-3.7	0.0	-4.7	1.8	0.0	-1.4
O=C(/C=C/c1c(F)cccc1Cl)NCc1ccccn1	0.8	-11.8	-64.1	-21.2	-6.7	-6.5
